Calls of active or inactive are those of the source.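 The calls were made as follows, unless noted: active = fluorescence slope after compound addition differing from the mean of all screened samples at 99.7% confidence, in either direction; inactive = the rest.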
Key:
[1] = inhibitors of TNFa-induced NFkB p65 translocation, primary screen, imaging, HUVEC, MLSMR starter and 10KST1 sets (AID 438;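 active = inhibition above 20% together with a positive visual image hit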;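 also: compound added about 3h40 before a 20 min TNFalpha stimulation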;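 as to inhibition: signal is the nuclear over cytoplasmic p65 intensity ratio per well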); settings: HUVEC TNFa-induced p65 nuclear translocation; cell count: measured here: nuclei count (cytotoxicity indicator), at 2.08 µM; inhibition: at 2 µM, stronger effect = higher value, 0% TNFa-plus-vehicle, 100% no-TNFa wells
[2] = reduction of polyQ htt aggregates in cells – imaging, exon1htt(103Q)mCFP cells, high-content imaging, primary screen (AID 483;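 active = visual image review flags a hit and inhibition of aggregation exceeds 20%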;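 also: compound exposure lasted 3 days before fixation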;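 as to nuclei count: percent of the per-plate median nuclei count of sample wells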); settings: exon1htt(103Q)mCFP cell line, aggregate imaging, at 2 µM; inhibition of aggregation: stronger effect = higher value; nuclei count: measured here: cell count, toxicity
[3] = endothelial E-selectin expression blockers – imaging, HUVEC, immunofluorescence, MLSMR starter and 10KST1 sets, primary screen (AID 487;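 active = visually confirmed hit in the image check and inhibition above 20%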;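 as to inhibition: signal is fraction of cell area covered by stained E-selectin grains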;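 as to nuclei count: 100% = median nuclei count of all wells on the same plate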); settings: HUVEC TNFalpha-induced E-selectin immunofluorescence imaging, at 2 µM; inhibition: stronger effect = higher value; nuclei count: measured here: cell number, toxicity
[4] = molecular target: Voltage-gated potassium channel subunit beta-2 (Rattus norvegicus) (UniProt P62483); assay: inhibitors of rat Kvbeta2 reductase activity – biochemical, NADPH fluorescence, primary screen (AID 622;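 active = fluorescence slope higher than the sample average by over 3 SD, cut at about -0.22 in these data, passing the limit was not always enough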;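 also: slope of raw intensity against log time taken from 70 to 1610 s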); settings: recombinant KvBeta, 4-cyanobenzaldehyde reduction, at 10 µM, stronger effect = higher value
[5] = molecular target: Voltage-gated potassium channel subunit beta-2 (Rattus norvegicus) (UniProt P62483); assay: enhancers of rat Kvbeta2 NADPH turnover – biochemical, NADPH fluorescence, primary screen (AID 623;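 active = NADPH fluorescence slope more negative than the mean of all samples by about 3 SD, 99.7% confidence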;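 also: fluorescence intensity change per second fitted from 20 to 320 s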); settings: Recombinant KvBeta, NADPH fluorescence decrease slope, 10 min; at 10 µM; stronger effect = lower value
[6] = molecular target: Alpha-2C adrenergic receptor (Homo sapiens) (UniProt P18825); assay: compounds altering alpha2C-coupled GIRK flux – cell-based, HEK293 alpha2C/GIRK1/2, thallium flux, primary screen (AID 624); settings: thallium flux BTC fluorescence, at 10 µM, actives lie on both sides;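 also: slope of fluorescence ratio to pre-addition baseline per second over 15 to 24 s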
[7] = blockers of RIG-like receptor reporter activation – cell-based, Sendai virus stimulus, luciferase, 10K MLSCN set, TLR/RLR signaling modifier project, primary screen (AID 602276;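 active = inhibition at or above 50% at 10 µM; inactive = inhibition below 50%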;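 also: firefly luciferase from ISG56 promoter only with Renilla not read in this screen; 0% = Sendai virus plus DMSO and 100% = medium plus DMSO without virus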); settings: HEK293 RL24 IRF3 luciferase reporter, at 10 µM, stronger effect = higher value
[8] = TLR3 IRF3 reporter activation blockers – cell-based, poly I:C stimulus, luciferase, 10K MLSCN set, primary screen (AID 602277;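 active = inhibition of the reporter signal at or above 50%; inactive = inhibition below 50%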); settings: HEK293-TLR3 RL24 IRF3 luciferase reporter, at 10 µM, stronger effect = higher value

Sequence of Voltage-gated potassium channel subunit beta-2 (Rattus norvegicus) (P62483 whole entry, looked up): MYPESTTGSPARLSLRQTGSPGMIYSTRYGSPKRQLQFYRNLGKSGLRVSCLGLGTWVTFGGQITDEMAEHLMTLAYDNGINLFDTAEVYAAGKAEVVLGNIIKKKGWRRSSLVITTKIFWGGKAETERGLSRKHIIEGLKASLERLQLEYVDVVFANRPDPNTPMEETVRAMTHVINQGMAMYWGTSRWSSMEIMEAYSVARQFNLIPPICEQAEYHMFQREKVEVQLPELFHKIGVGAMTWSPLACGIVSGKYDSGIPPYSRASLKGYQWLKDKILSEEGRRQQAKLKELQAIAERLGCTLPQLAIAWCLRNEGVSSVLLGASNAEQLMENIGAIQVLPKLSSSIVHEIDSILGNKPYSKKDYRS
Sequence of Alpha-2C adrenergic receptor (Homo sapiens) (P18825 whole entry, looked up): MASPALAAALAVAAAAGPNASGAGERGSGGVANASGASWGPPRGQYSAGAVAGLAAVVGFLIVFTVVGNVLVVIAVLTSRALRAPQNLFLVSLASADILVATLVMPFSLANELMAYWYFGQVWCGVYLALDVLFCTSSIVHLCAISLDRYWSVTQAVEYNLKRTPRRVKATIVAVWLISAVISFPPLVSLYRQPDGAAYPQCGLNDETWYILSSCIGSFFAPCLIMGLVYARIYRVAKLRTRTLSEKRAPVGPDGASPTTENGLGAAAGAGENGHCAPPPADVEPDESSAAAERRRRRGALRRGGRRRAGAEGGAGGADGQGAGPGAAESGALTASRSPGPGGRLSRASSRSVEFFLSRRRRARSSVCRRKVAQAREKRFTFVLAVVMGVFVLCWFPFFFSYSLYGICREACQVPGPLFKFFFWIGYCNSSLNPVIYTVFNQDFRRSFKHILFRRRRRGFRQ

SMILES	cell count [1]	inhibition [1]	inhibition of aggregation [2]	nuclei count [2] [%]	inhibition [3]	nuclei count [3] [%]	fluorescence slope [4]	NADPH fluorescence slope [5]	slope [6]	inhibition [7]	inhibition [8]
CN(C1CCCCC1)S(=O)(=O)c1ccc(S(=O)(=O)N2CCN(CCC#N)CC2)cc1	698	0% (inactive)	28.2% (inactive)	124	-53.2% (inactive)	107	-0.527 (inactive)	-3.3e-06 (inactive)	0.00618 (inactive)	3.23% (inactive)	15.8% (inactive)
Cc1ccc(-c2noc(CCC(=O)N3CCN(c4cccc(C(F)(F)F)c4)CC3)n2)cc1	647	7.6% (inactive)	-10.2% (inactive)	95.8	-36.9% (inactive)	111	-0.391 (inactive)	-5.4e-05 (inactive)	0.00562 (inactive)	9.01% (inactive)	6.71% (inactive)
CN1CCN(Cc2nc3c(c(=O)n(C)c(=O)n3C)n2Cc2ccccc2Cl)CC1	746	-15.7% (inactive)	4.7% (inactive)	100	-14.4% (inactive)	105	-0.409 (inactive)	-2e-05 (inactive)	0.00482 (inactive)	4.15% (inactive)	45.1% (inactive)
C(=C\c1ccccc1)/CN1CCN(Cc2ccc3c(c2)OCCO3)CC1	435	0.5% (inactive)	2% (inactive)	104	-26.4% (inactive)	120	-0.442 (inactive)	2e-05 (inactive)	0.00636 (inactive)	14% (inactive)	19.9% (inactive)
Cc1nc2sc(C(c3cccs3)N3CCOCC3)c(O)n2n1 (centres undefined)	591	-0.3% (inactive)	-28.8% (inactive)	112	-5.1% (inactive)	115	-0.553 (inactive)	-4.2e-05 (inactive)	0.00703 (inactive)	9.99% (inactive)	32.1% (inactive)
CN(C)CCCN1C(=O)CSC1c1ccccc1 (centres undefined)	607	-8.9% (inactive)	30.6% (inactive)	93.9	-57.4% (inactive)	104	-0.541 (inactive)	-3e-05 (inactive)	0.00787 (inactive)	4.6% (inactive)	35.9% (inactive)
N#CCCN1CCN(S(=O)(=O)c2ccc(S(=O)(=O)NC3CCCC3)cc2)CC1	689	-10% (inactive)	-6.8% (inactive)	126	-2.1% (inactive)	126	-0.624 (inactive)	-3.6e-05 (inactive)	0.00706 (inactive)	-1.55% (inactive)	28.4% (inactive)
CC(=O)N(C(C)=O)c1c(C#N)c(C)n(-c2ccccc2)c1C(=O)c1ccccc1	430	8.5% (inactive)	4.6% (inactive)	102	24.1% (inactive)	110	-0.503 (inactive)	-3.8e-05 (inactive)	0.00413 (inactive)	27% (inactive)	26.6% (inactive)
Cc1nn(C)c(C)c1S(=O)(=O)N1CCCC(C(=O)N2CCN(c3ccc(Cl)cc3)CC2)C1 (centres undefined)	288	-3.9% (inactive)	-45.6% (inactive)	94.8	-270% (inactive)	85.9	-0.591 (inactive)	-1.7e-05 (inactive)	0.00589 (inactive)	11.1% (inactive)	11.6% (inactive)
Cc1cc(C)n(-c2nc3nonc3nc2-n2nc(C)cc2C)n1	797	-15.2% (inactive)	-2.2% (inactive)	110	-20.5% (inactive)	106	-0.416 (inactive)	-2e-05 (inactive)	0.00318 (inactive)	11.8% (inactive)	27.1% (inactive)
Cc1ccc(CNc2cc(-c3nn4c(C)nnc4s3)ccc2C)s1	679	8.6% (inactive)	-34.9% (inactive)	2.1	-76.3% (inactive)	102	-0.444 (inactive)	-1.1e-05 (inactive)	0.00646 (inactive)	5.73% (inactive)	13.7% (inactive)
COC(=O)CCCCCc1ccc(C(C)=O)s1	350	-6.3% (inactive)	10.5% (inactive)	101	-65.9% (inactive)	120	-0.496 (inactive)	-3.1e-05 (inactive)	0.00508 (inactive)	16.6% (inactive)	15.4% (inactive)
CN1CCC(NC(=O)c2cccs2)CC1	575	8.5% (inactive)	-27.2% (inactive)	88.6	-16.6% (inactive)	112	-0.547 (inactive)	-5e-05 (inactive)	0.00687 (inactive)	8.43% (inactive)	33.8% (inactive)
COc1ccc2cc(C(c3nnnn3C3CCCCC3)N3CCCCCC3)c3nnnn3c2c1 (centres undefined)	828	-6.7% (inactive)	-7.5% (inactive)	108	-10.3% (inactive)	114	-0.444 (inactive)	-3.1e-06 (inactive)	0.00937 (inactive)	7.67% (inactive)	-2.36% (inactive)

— PubChem BioAssay
